# Laboratory results from PubChem BioAssay.
# A number with no mark means an inactive call. Activity calls are given as the source filed them. Rule as the data show it, unless noted: active = inhibition above about 33%; inactive = the rest.
# Tests used:
# [1] = StAR promoter reporter inhibitors, counter-screen for LRH-1 inverse agonist project, cell-based, luminescence, high throughput (AID 651611; in the data active = inhibition above about 28%); details: StAR promoter luciferase reporter counterscreen, at 3.6 µM, stronger effect = higher value
# [2] = target: Nuclear receptor subfamily 5 group A member 2 (Homo sapiens) (UniProt O00482); assay: NR5A2 activity suppression in reporter cells – cell-based, luminescence, confirmation (AID 651613; in the data active = inhibition above about 42%;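 also: HEK293T cells co-transfected with LRH-1 and StAR promoter luciferase reporter; 0% = vehicle wells and 100% = parental cells lacking receptor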); details: cell-based LRH-1 luciferase reporter, inverse agonism; at 3.6 µM; stronger effect = higher value
# Chain of Nuclear receptor subfamily 5 group A member 2 (Homo sapiens) (O00482 whole entry, looked up): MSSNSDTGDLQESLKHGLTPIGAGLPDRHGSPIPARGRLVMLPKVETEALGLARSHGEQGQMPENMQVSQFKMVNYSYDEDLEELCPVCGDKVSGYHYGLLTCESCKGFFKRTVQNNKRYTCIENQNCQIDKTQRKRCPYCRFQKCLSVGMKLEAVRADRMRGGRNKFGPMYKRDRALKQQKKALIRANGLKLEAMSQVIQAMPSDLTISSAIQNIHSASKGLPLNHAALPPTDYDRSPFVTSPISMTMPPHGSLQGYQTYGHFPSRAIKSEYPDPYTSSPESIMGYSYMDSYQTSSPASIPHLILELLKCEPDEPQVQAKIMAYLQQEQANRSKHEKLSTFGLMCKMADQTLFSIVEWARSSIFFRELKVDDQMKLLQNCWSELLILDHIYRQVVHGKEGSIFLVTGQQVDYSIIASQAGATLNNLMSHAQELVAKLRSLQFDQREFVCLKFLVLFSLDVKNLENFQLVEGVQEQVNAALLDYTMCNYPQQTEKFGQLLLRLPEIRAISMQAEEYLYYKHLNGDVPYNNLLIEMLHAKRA
# [3] = target: Steroidogenic factor 1 (Homo sapiens) (UniProt Q13285); assay: inverse agonism at SF1 nuclear receptor – cell-based, luminescence, high throughput, counter-screen for LRH-1 inverse agonist project (AID 651614; in the data active = inhibition above about 44%;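 also: cells cotransfected with StAR promoter reporter and SF1 expression vector; 0% = vehicle on cells with receptor and 100% = vehicle on cells lacking receptor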); details: cell-based SF1 luciferase reporter, at 3.6 µM, stronger effect = higher value
# Chain of Steroidogenic factor 1 (Homo sapiens) (Q13285 whole entry, looked up, the tested form may be a part): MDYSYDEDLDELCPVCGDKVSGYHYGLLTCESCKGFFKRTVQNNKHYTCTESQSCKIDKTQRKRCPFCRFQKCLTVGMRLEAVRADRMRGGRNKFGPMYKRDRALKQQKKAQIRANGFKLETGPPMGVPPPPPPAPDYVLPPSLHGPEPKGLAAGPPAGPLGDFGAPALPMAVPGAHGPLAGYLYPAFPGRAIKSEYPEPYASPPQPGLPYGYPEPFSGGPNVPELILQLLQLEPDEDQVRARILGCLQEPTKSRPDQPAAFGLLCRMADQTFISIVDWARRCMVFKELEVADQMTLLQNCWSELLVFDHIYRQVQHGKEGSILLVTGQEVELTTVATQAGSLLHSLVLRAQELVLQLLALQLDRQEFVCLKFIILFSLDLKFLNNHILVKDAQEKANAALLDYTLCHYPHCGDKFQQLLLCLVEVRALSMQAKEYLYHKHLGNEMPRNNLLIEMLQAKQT
# [4] = compounds suppressing VP16-driven luciferase signal – cell-based, luminescence, high throughput, counter-screen for LRH-1 inverse agonist project (AID 651615); details: Gal4-VP16 luciferase reporter cells, at 3.6 µM, stronger effect = higher value
SMILES,inhibition [1],inhibition [2],inhibition [3],inhibition [4]
COc1cccc2sc(N3CCN(C(=O)c4ccc([N+](=O)[O-])o4)CC3)nc12,25.2%,69.2% (active),70.4% (active),-23.4%
COc1ccc(CCNC(=O)CSc2nn3c(=O)c(C)nnc3s2)cc1OC,8.26%,57.5% (active),47.2% (active),-10.1%
COc1ccc(S(=O)(=O)N2CCCCC2)cc1NC(=O)c1ccc([N+](=O)[O-])o1,25.8%,74.9% (active),68.1% (active),18.6%
CCc1cc(=O)oc2cc(C)cc(OCC(=O)NC3CC3)c12,-0.05%,66.5% (active),55.9% (active),10.2%
COc1ccc(N=C2NN=C(c3c(C)[nH]c4ccccc34)CS2)cc1,-7.38%,43.1% (active),32.1%,-7.14%
COc1ccc(OC)c(NS(=O)(=O)c2ccc(SC)cc2)c1,37.9% (active),55% (active),54.2% (active),14.8%
O=c1c2ccccc2c(C=Nc2ccccc2O)c(O)n1-c1nccs1,5.33%,46.1% (active),35.1%,-7.97%
CS(=O)(=O)c1ccc2nc(NC(=O)C3CC(=O)N(c4ccccc4)C3)sc2c1 (configuration not stated),29.6% (active),60.4% (active),55.9% (active),11.3%
Cc1ccc(-c2nc3ncccc3o2)cc1NC(=O)c1ccc([N+](=O)[O-])o1,24.2%,57.8% (active),69.4% (active),-15.3%
CC(C)c1cc(NC(=O)CCl)on1,35.2% (active),47.4% (active),51.9% (active),-11.4%
Cc1cc(C)c2sc(NC(=O)c3ccc([N+](=O)[O-])o3)nc2c1,-1.04%,54.4% (active),53.5% (active),-7.08%
CCOc1ccc(NC(=O)COC(=O)COc2cccc3c2OC(C)(C)C3)cc1,1.8%,61.5% (active),60.5% (active),-1.47%
COC(=O)c1ccc(N2CCCCC2)c(NC(=O)c2ccco2)c1,9.72%,55.3% (active),61.5% (active),4.64%
CCOc1ccc(CCNC(=O)COC(=O)CSc2ccccc2C)cc1OCC,2.02%,49% (active),41%,8.24%
CC(=O)N1CCN(c2ccc(Oc3ccc([N+](=O)[O-])c(C(F)(F)F)c3)cc2)CC1,30.3% (active),68.3% (active),72.9% (active),57.5% (active)
CO/N=C/C(=N\Nc1cc(OC)cc(OC)c1)C(=O)c1ccccc1,13.2%,63.4% (active),58.3% (active),0.16%
COc1ccc(/C=C2/C(=O)OCc3cc(OC)c(OC)cc32)cc1,36.9% (active),56.4% (active),57.9% (active),23.4%
Cc1ccc(NC(=O)COC(=O)C(NS(=O)(=O)c2ccc(Cl)cc2)C(C)O)c(Br)c1 (configuration not stated),3.18%,55.3% (active),57.6% (active),-12.9%
COc1ccc(N2CCN(C(=O)C3CCC(Cn4c(=S)[nH]c5ccccc5c4=O)CC3)CC2)cc1 (configuration not stated),9.08%,36.1%,39.2%,26.8%
CCn1c2ccccc2c2cc(/C=N/n3c(C)nnc3C)ccc21,27.4%,26.4%,38.5%,-25%
Cc1cccc(C)c1NC(=O)C(c1ccc(C(F)(F)F)cc1)n1c(=O)c(-c2cc3ccccc3[nH]2)nc2ccccc21 (configuration not stated),13.9%,23.7%,24.7%,7.59%
O=C(NC1CCCC(C(F)(F)F)C1)c1ccc([N+](=O)[O-])o1 (configuration not stated),15.8%,65.4% (active),63% (active),-1.15%
O=C1C=C(NCCc2ccccc2)C2(CCCCC2)O1,3.62%,59.9% (active),49.5% (active),-3.99%
O=C(Nc1ccc([N+](=O)[O-])cc1)c1cccc([N+](=O)[O-])c1,8.52%,65.6% (active),64.5% (active),-15.3%
Cc1ccc(Cl)cc1NC(=O)COC(=O)CC(C)(C)C,28.3% (active),62.4% (active),60.2% (active),-10.5%
Cc1ccccc1-c1nnc(SCC(=O)Nc2cccc(C)c2C)o1,-7.62%,24.8%,26.9%,-3.77%
O=C(Nc1ccc(Cl)cn1)c1ccc([N+](=O)[O-])o1,-0.66%,51.5% (active),55% (active),-20.8%

SMILES,inhibition [1],inhibition [2],inhibition [3],inhibition [4]
O=C(Cn1nnc2ccccc2c1=O)Nc1ccc2c(c1)CCC2,-34.8%,20.8%,25.6%,0.93%
O=C(CSc1nc2cccc(F)c2c(=O)n1-c1ccccc1)Nc1ccc2c(c1)CCC2,19.2%,57.3% (active),57.5% (active),-5.06%
Cc1nc2ccc(NS(=O)(=O)c3ccc4c(c3)OCCO4)cc2s1,7.73%,56.4% (active),57.4% (active),52.6% (active)
CCc1cc(=O)[nH]c(SCC(=O)Nc2ccc3c(c2)OCCO3)n1,4.24%,40.6%,45.7% (active),0.13%
Cc1ccc(NC(=O)CSc2nnc(-c3n[nH]c4ccccc34)n2-c2ccccc2)c(C)c1,3.14%,60.5% (active),60.3% (active),4.59%
O=C(c1cccc(Cl)c1)N1CCCC(c2ccc(Cl)cc2)=N1,2.78%,49.8% (active),57.3% (active),3.04%
Cc1cc2ccccn2c1C(=O)c1cccc([N+](=O)[O-])c1,10.1%,44% (active),42%,-4.87%
CC(=O)c1ccc2c(c1)C1C=CCC1C(c1cc3c(cc1Br)OCO3)N2 (configuration not stated),45.6% (active),50.3% (active),46.1% (active),16.9%
COc1ccc(NC(=O)/C(Cl)=C(/Cl)S(=O)Cc2ccc(Cl)cc2)cn1 (configuration not stated),58% (active),91.7% (active),84.6% (active),89.5% (active)
COc1ccc(NC(=S)NCCc2ccc(F)cc2)c(OC)c1,7.84%,10.5%,18.5%,-8.33%
CCOc1ccc(CCNC(=O)COC(=O)c2cc(S(=O)(=O)N3CCOCC3)ccc2F)cc1OCC,5.25%,53.2% (active),57.1% (active),-4.44%
Cc1cc(OCC(=O)NC2CC2)c2c(C)cc(=O)oc2c1,18.9%,65.5% (active),58.2% (active),-8.04%
Cc1ccc(OCc2nnc(SCC(=O)Nc3ccc4c(c3)OCCO4)n2Cc2ccco2)cc1,6.71%,45.5% (active),41.2%,1.35%
Cc1nn(Cc2ccc(Cl)cc2)c(C)c1NC(=O)c1ccc([N+](=O)[O-])cc1,36.1% (active),55.9% (active),50% (active),-3.45%
COc1ccc2c(c1)/C(=C/c1cc(OC)c(OC)c(OC)c1)C(=O)N2,52% (active),51% (active),48.2% (active),41.6% (active)
O=C(COC(=O)C1CCCCC1)NCCc1ccccc1,3.93%,50.9% (active),41.5%,-5.95%
Cc1cccc(C(=O)N[C@H](C(=O)Nc2ncc(C)s2)C(C)C)c1,35.8% (active),58.7% (active),39.8%,8.22%
CC1CCC2(CC1)NC(=O)N(CC(=O)Nc1ccc3c(c1)OCCCO3)C2=O (configuration not stated),10.5%,46.8% (active),44.8% (active),-7.87%
CCC1(C)OC(=O)N2CCc3c(C)[nH]c4c(C)ccc(c34)C21C (configuration not stated),8.96%,41.6% (active),44.9% (active),12.7%
CN(C)c1ccc(C(=O)OCC(=O)Nc2ccc(N3CCOCC3)cc2)cc1,-5.42%,62% (active),55.8% (active),-6.21%
COc1cccc(NC(=O)c2oc3ccccc3c2NC(=O)C2CC2)c1,-5.29%,50.6% (active),47.1% (active),-8.83%
OCCCNc1c2ccccc2nc2ccccc12,13.1%,107% (active),56.7% (active),96.4% (active)
COc1ccccc1NC(=O)CN1CCN(CC(=O)Nc2ccc3c(c2)OCO3)CC1,7.22%,54.4% (active),50.7% (active),0.21%
O=C(CN1CCN(c2ncccn2)CC1)N1CCCc2c1c(=O)oc1ccc(O)cc21,13%,62.6% (active),53.6% (active),-33.2%
Cc1c(Cl)cccc1NC(=O)CSc1nc2ncc(Cl)cc2[nH]1,18.2%,69% (active),58% (active),1.96%
Cc1ccccc1C(=O)NC1CCN(CC(=O)Nc2ccc(Br)cc2)CC1,5.55%,59.1% (active),53.4% (active),15.4%
